# Results as given in PubChem BioAssay AID463173 (ICCB-Longwood Screening Facility, Harvard Medical School, 2010).
# Out of some 52,000 compounds screened, about 4,300 (8.3%) were called active. Only a selection was taken, and actives are over-represented in it overall. A number with no mark means an inactive call. Cut-off read from the data, not from the text of the source: active = survival mostly below about 52% (no sharp cut-off); inactive = mostly above about 56%.
# System: DeltatarO mutant
# Assay: S. aureus survival, RN4220 and DeltatarO strains – OD600, teichoic acid synthesis inhibitors, primary screen (AID 463173)
# Conditions: S. aureus RN4220 wild type/DeltatarO growth, OD600, 18 h, active compounds read low, screened at 18.75 µg/mL (by protocol)
row,SMILES,survival
1,CC(=O)c1cccc(Nc2cc(C)nc3nc(Cc4ccccc4)nn23)c1,62%
2,Cc1ccc(Cn2c(CN3CCC(C(=O)NCC(C)c4ccccc4)CC3)cc3ccccc32)cc1 (stereo not given),113%
3,CC(=O)c1ccc(N2CCN(C(=O)c3ccc(Cn4c(=O)[nH]c5ccccc5c4=O)cc3)CC2)cc1,100%
4,O=C1c2[nH]nc(-c3ccccc3O)c2C(c2cccc(OCc3ccccc3)c2)N1CCCO (stereo not given),56% (active)
5,CCn1cc(C(=O)NCc2ccc(F)cc2)c(=O)c2cc(S(=O)(=O)N(C)C)ccc21,81%
6,CC1=C(C(=O)Nc2ccccc2)C(c2ccc(C)o2)NC(=S)N1 (stereo not given),61% (active)
7,CCCC(=O)Oc1c(Sc2ccc(Cl)cc2)c(C)nn1-c1ccccc1,23% (active)
8,CCCCCc1ccc(-c2ccc(Br)cc2)nc1,-4% (active)
9,CCC1CN(C(=O)NCc2ccccc2)c2cc(Cl)ccc2O1 (stereo not given),46% (active)
10,O=C(c1cnc2c(c1)COc1ccc(Cl)cc1-2)c1ccccc1O,105%
11,COc1ccc(C(=O)N2CC(=O)Nc3ccc(C)cc3C2c2ccccc2)cc1OC (stereo not given),61%
12,Cc1ccc(CNC(C)c2ccccc2)s1 (stereo not given),75%
13,CCOC(=O)Cc1csc(NC(=O)CSc2nc3c(C)c(C)ccc3cc2C#N)n1,78%
14,O=C(NCc1ccc(Cl)cc1)C1CCN(C(=O)c2cnn(-c3ccccc3)c2-n2cccc2)CC1,65%
15,CCOc1ccc2nc3c(cc2c1)CN(CCO)C(=Nc1cccc(OC)c1)S3,47% (active)
16,Cc1ccc(NC(=O)Nc2csc3c2CCCC3)c(C)c1,63%
17,Cc1nc2nc(NC(=O)c3ccc(C(C)(C)C)cc3)[nH]n2c(=O)c1Cl,98%
18,CC(Nc1ccc(-c2nc(-c3ccccn3)no2)cc1[N+](=O)[O-])c1ccccc1 (stereo not given),19% (active)
19,Cc1nc(-c2ccccc2)sc1-c1ccc(SCC(=O)Nc2cccc(C(F)(F)F)c2)nn1,41%
20,O=C(CSc1nc2c([nH]c3ccccc32)c(=O)n1-c1ccc(Cl)cc1)c1ccccc1,94%
21,Cc1ccc(COC(=O)c2ccc(-c3nnn(Cc4ccc(C)cc4)n3)cc2)cc1,69%
22,Cc1ccc(S(=O)(=O)NCCSc2nnnn2-c2ccc(Cl)c(C(=O)O)c2)cc1,138%
23,CC(C)CN(c1ccccc1)S(=O)(=O)c1nnc(NC(=O)C2CCCCC2)s1,51%
24,CC(C)NC(=O)c1cnn2c(C(F)F)cc(-c3ccccc3)nc12,92%
25,Cc1sc2ncn(CC(=O)N3CCN(c4cccc(Cl)c4)CC3)c(=O)c2c1S(=O)(=O)N1CCN(c2ncccn2)CC1,63%
26,CC(C)CC(=O)Nc1cccc(-c2cn3cccnc3n2)c1,83%
27,COc1cccc(-c2nnn(CCc3nn[nH]n3)n2)c1,84%
28,COc1ccc(OC)c(NC(=O)CSc2c3c(nc4ccccc24)CCCC3)c1,93%

row,SMILES,survival
1,Cc1ccc2c(=O)cc(C(=O)Nc3c(C(=O)c4ccccc4)oc4ccccc34)oc2c1,76%
2,COc1ccc(CNC(=O)c2cc(-c3ccc(C)cc3)nc3n[nH]c(-c4ccc(Br)cc4)c23)cc1,74%
3,CCC(NC(=O)Nc1ccc(OC)c(OC)c1)c1c(-n2cccc2)sc2c1CCN(C)C2 (stereo not given),65%
4,CCCCN(C)CCNC(=O)c1ccc2c(c1)NC(=O)CN2,71%
5,C=Cn1c(C)c(C(C#N)=C(C#N)C#N)c2c1CCCC2,2% (active)
6,COC(=O)NCC(c1cccnc1)N1CCN(c2ccc(F)cc2)CC1 (stereo not given),83%
7,CCS(=O)(=O)N1CCCc2cc(C(=O)Nc3cc([N+](=O)[O-])ccc3C)ccc21,42% (active)
8,COc1ccc(CNc2n[nH]c(-c3ccco3)n2)cc1OC,62% (active)
9,CC(Oc1ccccc1F)C(=O)Nc1ccc(-c2nc3ccccc3s2)cc1 (stereo not given),107%
10,NC(=O)CSc1nc2c(oc3ccccc32)c(=O)n1-c1ccccc1F,59%
11,Cc1ccc(CN(Cc2ccco2)C(=O)COc2ccccc2C)cc1,40% (active)
12,COc1ccc(CCNC(=O)c2ccc3c(c2)CCN3S(=O)(=O)c2ccccc2)cc1OC,88%
13,Cc1ccc(C(=O)Nc2ccc3nc(N4CCCCC4)cc(C)c3c2)cc1F,55%
14,COc1ccc(NC(=O)c2cc(S(=O)(=O)N3CCCC(C)C3)cn2C)c(OC)c1 (stereo not given),87%
15,COc1ccc(N2CC(NC(=O)c3ccc(S(=O)(=O)N4CCCC4)cc3)CC2=O)cc1 (stereo not given),112%
16,Cc1csc(N(C)C(=O)CSc2nnc(COc3cccc4ccccc34)o2)n1,56%
17,CC(CC1C(C#N)=C(N)SC(N)=C1C#N)c1ccccc1 (stereo not given),51%
18,CC(C)Cn1cc(NC(=O)N2CCN(c3ccc(F)cc3)CC2)c2ccccc2c1=O,99%
19,O=C(CN1CCSc2ccccc21)N1CCN(c2ccc(F)cc2)CC1,88%
20,N#CCNC(=O)c1cccc(I)c1,89%
21,CC(C)NC(=O)c1ccc2c(c1)nnn2C,78%
22,CCOC(=O)c1c(NC(=O)/C=C/c2ccc(OC)c(OC)c2)sc(C(C)=O)c1C,118%
23,COc1cc(NC(=O)Cn2cc(C(=O)c3ccc(F)cc3)c(=O)c3ccc(C)nc32)cc(OC)c1,74%
24,Cc1ccc(-n2nc3c(N4CCC(C(=O)NC5CCCCC5)CC4)nnc(C)c3c2C)cc1,81%
25,CCOC(=O)c1c(NC(=O)c2cc(OCC)c(OCC)c(OCC)c2)sc2c1CCCCC2,65%
26,CC(=O)Nc1ccc(NC(=O)CSc2nc3ccccc3nc2N2CCCCC2)cc1,57%
27,CN1C(C(=O)Nc2cccc(O)c2)=CC(c2ccco2)=NS1(=O)=O,88%
